In PubChem BioAssay:
The source made the active and inactive calls.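 How the source made its calls: active means viability increase at or above a cutoff of the median across tested compounds plus 3 SD (cut at about 8.5% in these data, passing the limit was not always enough); inconclusive means some gains above the cutoff, reason not given; inactive means the rest.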

Test: doxorubicin toxicity protection in MRP-1 cells – H69AR cells, CellTiter-Glo, duplicate, MRP-1 activator project, pilot screen (AID 807);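 further: compound pretreatment 18-22 h then 72 h combined with doxorubicin; 0% = doxorubicin alone and 100% = vehicle without doxorubicin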
Details: H69AR viability with doxorubicin, CellTiter-Glo luminescence; at 10 µM; stronger effect = higher value
In the case of COc1cc2c(cc1OC)C(C(=O)NC1CC1)C1c3ccccc3CCN1C2=O (stereo unspecified), the viability increase is reported as -1.28% (inactive).
With CCSc1nnc(Cn2c(=O)sc3ccccc32)n1C the viability increase was -0.33% (inactive).
In the case of COC(=O)c1ccc(N2C(=O)CC(Sc3n[nH]c(C)n3)C2=O)cc1 (stereo unspecified), the viability increase is reported as 1.12% (inactive).
For Cc1ccc(-c2noc(CSc3nnnn3-c3ccccc3)n2)cc1, the viability increase was 2.8% (inactive).
For CC(=O)c1cccc(NC(=O)c2cc(C(C)C)on2)c1, the viability increase was -1.46% (inactive).
For COc1ccc(CNC(=O)c2cc3c(C)nc4ccccc4c3o2)c(OC)c1, the viability increase was -0.17% (inactive).
With CCn1cc(S(=O)(=O)CC(=O)Nc2ccc(C)cc2)c2ccccc21 the viability increase was -0.58% (inactive).
In the case of COc1ccc(S(=O)(=O)NCCN2CCOCC2)c2ccccc12, the viability increase is reported as -1.32% (inactive).
In the case of Cn1c(=O)c2c(nc(NCCc3ccccc3)n2Cc2ccc(F)cc2)n(C)c1=O, the viability increase is reported as 1.3% (inactive).
In the case of O=C(NCCc1cn2ccsc2n1)c1cccs1, the viability increase is reported as -1.75% (inactive).
With Cc1ccc2oc(=O)c3cnn(CC(=O)N(CCCN4CCOCC4)Cc4ccco4)c3c2c1 the viability increase was -3.59% (inactive).
In the case of Cc1ccccc1-c1noc(-c2cccs2)n1, the viability increase is reported as -4.68% (inactive).
For Cc1cc(S(=O)(=O)N2CCN(Cc3ccccc3)CC2)c(C)s1, the viability increase was -1.58% (inactive).
For COc1ccc(OC)c(NC(=O)C2CCCN(S(=O)(=O)c3cccc4cccnc34)C2)c1 (stereo unspecified), the viability increase was -3.24% (inactive).
With CCC(C)N1C(=O)CCC1C(=O)NCc1ccc2c(c1)OCO2 (stereo unspecified) the viability increase was -3.05% (inactive).
With O=C(CCCOc1ccccc1)NCC1CCCO1 (stereo unspecified) the viability increase was -2.68% (inactive).
